The campaign covered roughly 310,000 compounds. About 11,000 (3.5%) were called active. Where a call stands in place of a potency, no number is given. About 8% were inconclusive and are not listed. Only a selection was taken, and actives are over-represented in it overall. Unmarked numbers belong to inactive results. Calls come from the whole dose curve; as a rule, active = well fitted inhibition curve with a large enough effect; inconclusive = small, poorly fitted or top-dose-only effect, or effect the other way; inactive = flat fitted curve, though single readings scatter.
Potency is the fitted concentration of half-maximal effect.

This assay can be described thus: VP16 counterscreen qHTS for inhibitors of ROR gamma transcriptional activity.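 Note: Gal4-VP16 expression switched on by copper sulfate through the metallothionein promoter; nearly all actives have a fitted effect of over 50% in size.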 As to conditions: Drosophila S2 Gal4-VP16 UAS-luciferase, luminescence, 20 h; series mostly up to 53.6 µM. (In general: The purpose of a counterscreen is to sort out artefacts and off-target activity.)
With `COc1ccccc1-c1nnc(SCC(=O)Nc2ccccc2)o1`, the Potency entry is “inactive”.

As to `CC1CC(=S)Nc2ccccc2N1Cc1ccccc1` (centres undefined), the Potency was 3.16 µM (active).

In the case of `CCOc1cc(-c2noc(CCCC(=O)NC3CCCCC3)n2)ccc1OC`, the Potency entry is “inactive”.

As to `COc1ccc(NC2CCCN(C(=O)c3ccncc3)C2)cc1` (centres undefined), the Potency result is “inactive”.

For the compound `COc1ccc(CSc2nnnn2-c2ccc(C(=O)O)cc2)cc1`, the Potency entry is “inactive”.

Consider `COc1ccccc1Oc1nc(-c2cccnc2)nc2ccccc12`, for which the Potency entry is “inactive”.

For `COc1ccccc1CCNS(=O)(=O)c1cc2c3c(c1)C(C)C(=O)N3CCC2` (centres undefined), the Potency result is “inactive”.

In the case of `O=C(N/C(=C/c1ccc(Cl)cc1)C(=O)N1CCCCC1)c1ccco1`, the Potency result was “inactive”.

With `CSc1nc2ccccc2c(=O)n1Cc1ccc(F)cc1`, the activity, negative = inhibition is 7.17% [at 10 µM].

Turning to `CN(C)c1ccc(/C=C/C(=O)c2ccc(O)cc2)cc1[N+](=O)[O-]`, the Potency is 5.01 µM (active).

Turning to `COc1ccc(/C=N/Nc2cc(N3CCOCC3)nc(C)n2)c(OC)c1`, the Potency result was “inactive”.

In the case of `S=C1NC(c2ccccc2)=NCN1c1ccc(Br)cc1`, the Potency is 20 µM (active).

Consider `CC(=O)Nc1ccc(S(=O)(=O)N2N=NC3C2C2CC4C3(CN(C(=O)OC(C)(C)C)S4(=O)=O)O2)cc1` (centres undefined), for which the Potency result is “inactive”.

In the case of `c1ccc2c(Nc3ccncc3)nc(-c3ccoc3)nc2c1`, the Potency result was “inactive”.

Turning to `O=S(=O)(c1ccc(Br)cc1)c1nc(-c2ccccc2)oc1N1CCOCC1`, the Potency result is “inactive”.

Turning to `O=C(O)CN1c2cccc3cccc(c23)S1(=O)=O`, the Potency entry is “inactive”.

Regarding `Cc1cccc(-n2ncc(Cl)c(Cl)c2=O)c1`, the Potency is 14.1 µM (active).

As to `COc1cc(/C=N\NC(=O)C2C(=O)NCC2c2ccccc2)cc(OC)c1O` (centres undefined), the Potency result is “inactive”.

As for `O=C(Nc1cccnc1)c1cc(Cl)ccc1Cl`, the Potency entry was “inactive”.

Take `Cc1ccn(CC(=O)N2N=C(C(F)F)CC2(O)C(F)F)n1` (centres undefined): the Potency entry was “inactive”.

For `COc1ccc(/C=C(\C#N)c2c[nH]c3ccccc23)cc1`, the Potency result is “inactive”.

Take `C=CCn1cc(Cl)cc(C(=O)Nc2ccccc2)c1=O`: the Potency result was “inactive”.

For the compound `COC(=O)CNC(=O)c1ccc(OC2CCN(C(=O)C3CC3)CC2)cc1`, the Potency result is “inactive”.

For the compound `COc1ccc(C(=O)NC(=S)Nc2ccc(N3CCCC3)cc2)cc1OC`, the Potency is 0.891 µM (active).

On to `Cc1ccccc1NCC(=O)N/N=C\c1ccc([N+](=O)[O-])s1`, for which the Potency result is “inactive”.

Regarding `Oc1ccccc1C1=NN(c2ccccc2)C(c2ccccc2)C1` (centres undefined), the Potency entry is “inactive”.

Take `Cc1ccc(OCC(=O)NC(C)c2ccccc2)cc1C` (centres undefined): the Potency result was “inactive”.

As for `Cc1nc2c(c(=O)n1Cc1ccco1)c1nc3ccccc3nc1n2Cc1ccccc1`, the Potency result is “inactive”.

As for `COCCN(C(=O)CCC(=O)Nc1nccs1)C(C(=O)NCCC(C)C)c1ccc(F)cc1` (centres undefined), the Potency is 3.55 µM (active).

The values above are taken from PubChem BioAssay AID2546 (National Center for Advancing Translational Sciences (NCATS), 2010).
